PubChem BioAssay (NCI)
The panel holds about 83,000 compounds, 20% with a hit somewhere; the sample as a whole holds those more often.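 Single-dose data. Exposure time 48 hours. Values below 10 considered active.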 A number with no mark means an inactive call. The source made the active and inactive calls.

Test system: HL-60(TB) leukemia
Test: NCI-60 one-dose screen, 48 h (100 = growth as untreated, 0 = no growth, -100 = all killed)
Conditions: 10 µM unless noted

Structure (SMILES) | growth
CC/C=C\C[C@H](O)C/C=C1/C(=O)C(Cl)=C[C@@H]1C/C=C\CCCC(=O)OC | -2.33% (active)
Cc1ccccc1C1CC(=O)c2ccccc2C1C (stereo not given) | 98.6%
Cc1cc(N)c(S(=O)(=O)O)c(N)c1 | 98.9%
O=C1Cc2c([nH]c3ccc([N+](=O)[O-])cc23)-c2ccccc2N1 | -33.8% (active)
CSc1nc(N)c(N=Nc2ccc(S(=O)(=O)Nc3nnc(C)s3)cc2)c(=O)[nH]1 | 90.4%
Oc1c(Cl)cc(Cl)cc1C(c1cc(Cl)cc(Cl)c1O)C(Cl)(Cl)Cl | 1.53% (active)
O=C1OCC2=C1C(c1cccc(C(F)(F)F)c1)c1cc3c(cc1N2CCO)CCC3 (stereo not given) | -25.2% (active)
COc1cc(OC)cc(-c2ccc(-c3ccc(C(=N)N)cn3)s2)c1 | -25.4% (active)
COc1ccc(C2CC(c3cc(OC)c(OC)c(OC)c3)=NO2)cc1OCCCCOc1cc2c(cc1OC)C(=O)N1CCC[C@H]1C=N2 (stereo not given in full) | 34%
O=c1nc2oc3ccc4ccccc4c3cc-2s1 | -29.2% (active)
CCCCCCCCCCCCSC1=C(Cl)C(=O)C(OC)=C(OC)C1=O | -46.2% (active)
O=C1NCCc2c1noc2-c1ccccc1 | 102%
CCN(CC)CC(O)CNc1c2ccc(Cl)cc2nc2ccc(OC)cc12 (stereo not given) | -0.864% (active)
Clc1ccc2c(c1)-n1cccc1C(c1ccc3ccccc3c1)=NC2 | 76.9%
O=C(Nc1ccc(Cl)c(Cl)c1)OCn1ncc2ccc([N+](=O)[O-])cc21 | 96.3%
O=c1ccc2cc3ccccc3cc2[nH]1 | 67.7%
O=c1nc(-c2ccccc2)c2cc(-c3ccc(N4CCOCC4)cc3)ccc2[nH]1 | 63.5%
CN1CCN(Cc2ccc(NC(=O)c3ccc(C#Cc4c(N)ncc5ccc(F)cc45)cc3)cc2C(F)(F)F)CC1 | -10.7% (active)
NC(N)=NC(N)=Nc1ccccc1-c1ccccc1 | 108%
CC(=O)Oc1ccc(C)cc1C | 95%

Structure (SMILES) | growth
Cc1cnc(NC(=O)C(Cc2ccccc2)NC(=O)c2ccccc2)s1 (stereo not given) | 38.7%
O=C(/C=C/c1ccccc1)c1ccccc1O | 24.1%
S=c1[nH]c(=S)c2c(-c3ccccc3)c(-c3ccccc3)oc2[nH]1 | 94.9%
CC(=O)c1sc2sc(C(C)=O)c(C)c2c1C | 90.1%
CCCCOc1ccc(/C=N/Nc2cc(C)nc3ccc(Br)cc23)cc1 | 1.52% (active)
Cc1cc(Br)c2nsnc2c1[N+](=O)[O-] | 37.7%
COc1ccc(C2c3ccc4ccccc4c3Oc3ncn(CCCn4ccnc4)c(=N)c32)cc1OC (stereo not given) | 40.7%
FC(F)(F)c1ccc(-c2cnc(Cl)nc2N2CCC3(CC2)OCCO3)cc1 | 83.6%
Clc1ccccc1-c1nc2ccccc2[nH]1 | 74.4%
Cc1nc2cc(Nc3nc(Nc4ccc(F)cc4)nc(N4CCCC4)n3)ccc2n1Cc1ccccc1 | -41.5% (active)
COc1ccc2nc(NNC(=O)c3cnccn3)c3cccn3c2c1 | -27.1% (active)
NC(N)=N/N=C\c1cccc(OCc2ccccc2)c1 | 55.5%
NS(=O)(=O)c1ccc(CCn2c(SCC(=O)N/N=C/c3ccccc3O)nc3ccccc3c2=O)cc1 | -25.5% (active)
CCN(CC)Cc1cc(Nc2ccnc3cc(Cl)ccc23)cc(-c2ccc(Cl)cc2)c1O | 51.3%
O=C1c2ccccc2CCc2ccccc21 | 90%
Nc1[nH]n2cc(-c3ccc(F)cc3)nc2c1N=Nc1ccc(S(N)(=O)=O)cc1 | 94.7%
Fc1cc2c(cc1Cl)N(c1ncnc3ccc(-c4cnc5cnccn45)cc13)CC2 | -7.92% (active)
C=C(C)[C@@H]1CC[C@]2(C(=O)OCCOCCOCC[P+](c3ccccc3)(c3ccccc3)c3ccccc3)CC[C@]3(C)[C@H](CC[C@@H]4[C@@]5(C)CC[C@H](OC(C)=O)C(C)(C)[C@@H]5CC[C@]43C)[C@@H]12 | -62.3% (active)
O=C(C[Si](CC(=O)c1cccc(C(F)(F)F)c1)CC(=O)c1cccc(C(F)(F)F)c1)c1cccc(C(F)(F)F)c1 | -40.8% (active)
O=C(CC(C(=O)c1ccccc1)N1CCN(Cc2ccccc2)CC1)c1ccccc1 (stereo not given) | 28.5%
